Laboratory results reported in PubChem BioAssay (Tox21).
Values without a mark were called inactive. Results filed as inconclusive are left out. Where a call stands in place of a potency, no number is given. Active and inactive are the calls of the source. Unless noted, calls follow the shape of the dose curve; as a rule, active = well fitted curve in the direction sought with a large enough effect in the repeat runs; inconclusive = weak or mixed curves; inactive = no such curve, though single readings can be large; an effect the other way counts as inactive or inconclusive.

Experiments:
[1] = A CellTox Green Cytotoxicity Assay to monitor cytotoxicity in HepG2 cells - 0 hour (AID 1224882); also: nearly all actives have a fitted effect of over 35% in size
How it was run: (§1)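 Continuous culture of HepG2 cells with a membrane-impermeant DNA dye; rising fluorescence marks dead cells. Compound exposure lasted up to 40 h at 37 C, with reads every 8 h from 0 h.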

[2] = A CellTox Green Cytotoxicity Assay to monitor cytotoxicity in HepG2 cells - 32 hour (AID 1224883); also: nearly all actives have a fitted effect of over 50% in size; also: potency is read from the fitted curve at half-maximal effect
How it was run: as §1

[3] = A CellTox Green Cytotoxicity Assay to monitor cytotoxicity in HEK293 cells - 8 hour (AID 1224884); also: nearly all actives have a fitted effect of over 35% in size
How it was run: (§2)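 Each value comes from one timepoint of a single continuous run in which HEK293 cells with CellTox Green were exposed to compound for up to 40 h at 37 C, dye fluorescence rising with cell death.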

[4] = qHTS RealTime-Glo MT Cell Viability Assay in HepG2 cells - 16 hour (AID 1224885); also: nearly all actives have a fitted effect of over 50% in size
How it was run: (§3)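 Real-time, nonlytic viability: 600 HepG2 cells/well mixed with NanoLuc enzyme plus prosubstrate; 5 h settle, compound (DMSO) added by pintool; luminescence monitored over 40 h at 37 C.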

[5] = A CellTox Green Cytotoxicity Assay to monitor cytotoxicity in HEK293 cells - 16 hour (AID 1224888); also: nearly all actives have a fitted effect of over 35% in size
How it was run: as §2

[6] = qHTS RealTime-Glo MT Cell Viability Assay in HepG2 cells - 0 hour (AID 1224889); also: nearly all actives have a fitted effect of over 50% in size; also: potency is read from the fitted curve at half-maximal effect
How it was run: as §3

[7] = A CellTox Green Cytotoxicity Assay to monitor cytotoxicity in HepG2 cells - 8 hour (AID 1224890); also: nearly all actives have a fitted effect of over 45% in size
How it was run: as §1

[8] = qHTS assay to identify small molecule antagonists of the estrogen receptor alpha (ER-alpha) signaling pathway using the BG1 cell line in the presence of 0.1 nM 17-beta-estradiol - cell viability counter screen (AID 1259241); also: nearly all actives have a fitted effect of over 40% in size
How it was run: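 Cytotoxicity counter-screen: live-cell protease activity measured by fluorescence (30 min reagent step) in the same wells. Cells were VM7Luc4E2 with endogenous ER-alpha and ERE-driven luciferase, treated 22 hr at 37C alongside 0.1 nM 17beta-estradiol final.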

[9] = qHTS assay to identify small molecule antagonists of the androgen receptor (AR) signaling pathway using the MDA cell line in the presence of 0.5 nM R1881 - cell viability counter screen (AID 1259242); also: nearly all actives have a fitted effect of over 45% in size
How it was run: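 Fluorescence from CellTiter-Fluor, which reports protease activity of live cells, was read 30 min after reagent addition to MDA-kb2 cells that had been incubated 16 hr with compound and 0.5 nM R1881.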

[10] = target: Androgen receptor (Homo sapiens) (UniProt P10275); experiment: qHTS assay to identify small molecule antagonists of the androgen receptor (AR) signaling pathway using the MDA cell line in the presence of 0.5 nM R1881 (AID 1259243); also: nearly all actives have a fitted effect of over 50% in size; also: potency is read from the fitted curve at half-maximal effect
How it was run: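 Inhibition of R1881 (0.5 nM final) induced reporter signal was measured in human MDA-kb2 cells; note the MMTV promoter also responds to GR. Exposure lasted 16 hr at 37C.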

[11] = target: Estrogen receptor (Homo sapiens) (UniProt P03372); experiment: qHTS assay to identify small molecule antagonists of the estrogen receptor alpha (ER-alpha) signaling pathway using the BG1 cell line in the presence of 0.1 nM 17-beta-estradiol (AID 1259244); also: nearly all actives have a fitted effect of over 50% in size; also: potency is read from the fitted curve at half-maximal effect
How it was run: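 Quantitative high-throughput screen in VM7Luc4E2 cells: compound plus 0.1 nM E2 (final), 22 h, 37C, 5% CO2; ONE-Glo added, 30 min room temperature, luminescence measured.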

[12] = qHTS assay to identify small molecule HDAC inhibitors (AID 1259364); also: nearly all actives have a fitted effect of over 45% in size; also: potency is read from the fitted curve at half-maximal effect
How it was run: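 Endogenous HDAC class I/II activity was measured in wild-type HCT-116 cells by HDAC-Glo luminescence after 2 h compound treatment.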

[13] = qHTS assay to identify small molecule HDAC inhibitors - cell viability counter screen (AID 1259365)
How it was run: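 CellTiter-Glo luminescence (30 min, room temperature) reported viability after a 2 h compound exposure at 37 C. Cells: wild-type HCT-116, 1,500 per well, seeded the night before.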

[14] = qHTS assay to identify small molecule agonists of the sonic hedgehog signaling (Shh) pathway (AID 1259368; calls by dose curve;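 also: NIH/3T3-derived 3T3Gli1-Luc cells carrying a stable Gli1-driven firefly luciferase reporter; series mostly up to about 92 µM; nearly all actives have a fitted effect of over 15% in size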)
How it was run: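 Luminescent signal was taken as a measure of Gli1-controlled luciferase expression in stably transfected NIH/3T3-derived cells that had been treated for 24 hr with compounds delivered in DMSO.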

[15] = qHTS RealTime-Glo MT Cell Viability Assay in HEK293 cells - 24 hour (AID 1224886); also: nearly all actives have a fitted effect of over 50% in size; also: potency is read from the fitted curve at half-maximal effect
How it was run: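 Cells + reagent dispensed (600 cells/well, HEK293) → 5 h at 37 C/5% CO2 → 23 nL compound in DMSO pinned → 40 h at 37 C → luminescence read at 0, 8, 16, 24, 32, 40 h.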

[16] = qHTS RealTime-Glo MT Cell Viability Assay in HEK293 cells - 8 hour (AID 1224887); also: nearly all actives have a fitted effect of over 50% in size; also: potency is read from the fitted curve at half-maximal effect
How it was run: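 qHTS format; HEK293 cells with NanoLuc/prosubstrate reagent, 37 C/5% CO2 for 5 h pre-dosing; compounds 23 nL in DMSO; luminescence at each time point reflects viable cells.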

[17] = qHTS assay to identify small molecule phospholipidosis (PLD) inducers (AID 1259344; active = well fitted curve in the direction sought with a large enough effect; an effect the other way counts as inactive or inconclusive)
How it was run: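 HepG2 cells, 900/well, treated with compound plus LipidTOX Red for 24 h at 37 C; amiodarone positive and DMSO negative controls. Fixed with paraformaldehyde/Hoechst, then high-content imaging scored LipidTOX pit count and integrated intensity per well and per cell.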

[18] = qHTS assay to identify small molecule agonists of the sonic hedgehog signaling (Shh) pathway - cell viability counter screen (AID 1259366); also: nearly all actives have a fitted effect of over 50% in size
How it was run: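 Cytotoxicity counter screen: CellTiter-Fluor reagent added after 23 h compound exposure, then 1 h at 37C and fluorescence read. Cells were 3T3 Gli1-Luc, seeded 2,000 per well and dosed 4 h post-plating.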

[19] = qHTS assay to identify small molecule antagonists of the sonic hedgehog signaling (Shh) pathway - cell viability counter screen (AID 1259367); also: nearly all actives have a fitted effect of over 55% in size; also: potency is read from the fitted curve at half-maximal effect
How it was run: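 NIH/3T3-derived Gli1-Luc reporter cells, 2,000/well, plated 4 hr before compound addition, then stimulated with conditioned medium for 24 hr at 37C. Viability measured in the same wells by CellTiter-Fluor fluorescence, reagent added at 23 hr for 1 hr.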

Androgen receptor (Homo sapiens), sequence (P10275 whole entry, looked up): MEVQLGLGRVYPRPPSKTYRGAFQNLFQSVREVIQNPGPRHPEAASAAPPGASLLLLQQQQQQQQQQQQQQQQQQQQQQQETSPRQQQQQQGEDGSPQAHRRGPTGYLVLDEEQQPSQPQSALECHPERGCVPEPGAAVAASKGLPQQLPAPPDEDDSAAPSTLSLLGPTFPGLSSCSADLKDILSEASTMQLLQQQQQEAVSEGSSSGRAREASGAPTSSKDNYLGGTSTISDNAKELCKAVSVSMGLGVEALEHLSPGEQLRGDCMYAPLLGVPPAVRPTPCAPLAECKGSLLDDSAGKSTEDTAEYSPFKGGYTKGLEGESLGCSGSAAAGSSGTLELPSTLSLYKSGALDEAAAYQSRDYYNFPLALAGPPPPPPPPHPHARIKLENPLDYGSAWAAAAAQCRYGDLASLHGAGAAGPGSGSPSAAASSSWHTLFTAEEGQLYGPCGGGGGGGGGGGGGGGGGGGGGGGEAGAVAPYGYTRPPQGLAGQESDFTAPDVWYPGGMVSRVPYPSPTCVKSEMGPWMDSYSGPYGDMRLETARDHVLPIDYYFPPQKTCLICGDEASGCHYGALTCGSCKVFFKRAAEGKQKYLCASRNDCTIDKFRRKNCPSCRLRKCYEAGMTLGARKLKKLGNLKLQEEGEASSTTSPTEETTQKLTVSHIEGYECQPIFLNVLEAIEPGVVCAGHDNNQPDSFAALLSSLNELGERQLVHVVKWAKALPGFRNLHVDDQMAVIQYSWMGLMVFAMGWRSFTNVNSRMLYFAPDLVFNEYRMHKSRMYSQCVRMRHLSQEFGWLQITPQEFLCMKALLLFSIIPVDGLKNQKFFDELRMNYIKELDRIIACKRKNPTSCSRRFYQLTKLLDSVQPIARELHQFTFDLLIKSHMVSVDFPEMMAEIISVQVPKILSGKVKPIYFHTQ
Estrogen receptor (Homo sapiens), sequence (P03372 whole entry, looked up): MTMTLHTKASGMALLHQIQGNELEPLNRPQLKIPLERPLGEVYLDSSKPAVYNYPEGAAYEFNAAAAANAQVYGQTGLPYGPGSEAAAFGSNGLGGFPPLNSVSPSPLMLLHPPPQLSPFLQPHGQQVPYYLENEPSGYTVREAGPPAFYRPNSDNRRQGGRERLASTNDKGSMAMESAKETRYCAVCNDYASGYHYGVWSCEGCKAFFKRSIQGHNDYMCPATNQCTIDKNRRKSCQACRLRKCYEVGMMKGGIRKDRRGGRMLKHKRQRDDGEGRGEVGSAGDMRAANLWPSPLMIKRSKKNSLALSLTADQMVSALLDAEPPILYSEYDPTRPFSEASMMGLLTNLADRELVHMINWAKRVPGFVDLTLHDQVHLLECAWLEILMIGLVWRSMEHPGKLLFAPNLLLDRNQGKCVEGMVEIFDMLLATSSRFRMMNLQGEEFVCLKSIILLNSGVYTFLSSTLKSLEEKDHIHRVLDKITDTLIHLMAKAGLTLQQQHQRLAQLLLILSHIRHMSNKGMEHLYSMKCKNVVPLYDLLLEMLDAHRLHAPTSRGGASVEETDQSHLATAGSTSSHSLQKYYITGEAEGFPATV

Row | SMILES | Potency [1] | Potency [2] | Potency [3] | Potency [4] | Potency [5] | Potency [6] | Potency [7] | Potency [8] | Potency [9] | Potency [10] | Potency [11] | Potency [12] | outcome [13] | outcome [14] | Potency [15] | Potency [16] | Potency [17] | Potency [18] | Potency [19] | PLD induction [17]
1 | CCC(C)N(C)C(=O)c1cc2ccccc2c(-c2ccccc2Cl)n1 (configuration not stated) | inactive | 25.2 µM (active) | inactive | inactive | inactive | 20 µM (active) | inactive | inactive | inactive | 28 µM (active) | inactive | inactive | inactive | inactive | – | – | – | – | – | –
2 | Cn1c(=O)c2c(ncn2CC(O)CO)n(C)c1=O (configuration not stated) | inactive | – | inactive | inactive | – | inactive | inactive | – | inactive | – | inactive | inactive | inactive | inactive | inactive | inactive | inactive | inactive | inactive | –
3 | CCOC(=O)CC(=O)c1cc(F)c(Cl)nc1Cl | inactive | inactive | inactive | inactive | – | inactive | inactive | inactive | inactive | – | inactive | inactive | inactive | inactive | – | inactive | – | inactive | inactive | –
4 | Oc1ccc(O)c2c(O)cccc12 | inactive | inactive | inactive | inactive | – | inactive | inactive | inactive | inactive | – | inactive | inactive | inactive | inactive | inactive | – | – | inactive | inactive | –
5 | O=C(Nc1ccccc1)OCC(CN1CCCCC1)OC(=O)Nc1ccccc1 (configuration not stated) | – | – | inactive | inactive | inactive | inactive | inactive | inactive | inactive | – | inactive | inactive | inactive | inactive | – | – | inactive | – | inactive | –
6 | CC(=O)O[C@@H]1C(=O)O[C@@H]2[C@H]1OC(=O)[C@@H]2OC(C)=O | inactive | – | inactive | – | – | inactive | inactive | – | inactive | – | inactive | inactive | – | inactive | inactive | inactive | – | inactive | – | 0.969% [at 7.66 µM]
7 | CN(C)CCCOc1nn(Cc2ccccc2)c2ccccc12 | inactive | – | inactive | inactive | inactive | inactive | inactive | inactive | inactive | – | inactive | inactive | – | inactive | – | inactive | inactive | – | inactive | –
8 | CCCC[C@H]1CN(CC2CCOCC2)C(=O)OC12CCN(C1(C)CCN(C(=O)c3c(C)ncnc3C)CC1)CC2 | inactive | – | inactive | inactive | inactive | – | inactive | – | inactive | – | – | inactive | inactive | inactive | inactive | inactive | – | inactive | inactive | –
9 | OCCC1CCCCN1 (configuration not stated) | inactive | – | inactive | inactive | inactive | inactive | inactive | inactive | – | – | inactive | inactive | inactive | inactive | inactive | – | – | inactive | inactive | –
10 | O=[N+]([O-])c1cc[n+]([O-])cc1 | inactive | – | inactive | – | – | inactive | inactive | – | inactive | 54.5 µM (active) | 54.5 µM (active) | inactive | inactive | inactive | inactive | – | – | – | 61.1 µM (active) | –
11 | CCCCOc1cc(C(=O)OCCN(CC)CC)ccc1N | – | – | inactive | inactive | inactive | inactive | – | inactive | inactive | – | inactive | inactive | inactive | inactive | inactive | inactive | inactive | inactive | inactive | –
12 | C[C@@H](C1=C(CCN(C)C)Cc2ccccc21)c1ccccn1 | inactive | – | inactive | inactive | – | inactive | inactive | inactive | inactive | – | – | inactive | inactive | inactive | inactive | inactive | inactive | – | inactive | –
13 | CC(C)(C)C1CCCCC1O (configuration not stated) | inactive | – | inactive | inactive | – | inactive | inactive | inactive | inactive | – | inactive | inactive | inactive | inactive | inactive | inactive | – | inactive | inactive | –
14 | CC(C(=O)O)c1ccc(C(=O)c2ccccc2)s1 (configuration not stated) | inactive | inactive | inactive | – | inactive | inactive | inactive | inactive | – | inactive | inactive | 6.68 µM (active) | – | inactive | inactive | inactive | inactive | inactive | – | –
15 | CCCCCCCC/C=C\CCCCCCCC(N)=O | inactive | – | inactive | inactive | inactive | inactive | inactive | inactive | inactive | inactive | – | inactive | – | inactive | – | inactive | – | inactive | inactive | –
16 | CCCCCC/C=C/C=O | inactive | – | inactive | inactive | – | inactive | inactive | – | inactive | – | – | inactive | inactive | inactive | inactive | inactive | – | inactive | inactive | –
17 | CC/C(=C\C(=N/O)C(N)=O)C(C)[N+](=O)[O-] (configuration not stated) | inactive | inactive | inactive | inactive | – | inactive | inactive | inactive | inactive | – | inactive | inactive | inactive | inactive | – | inactive | – | inactive | inactive | –
18 | O=c1[nH]cnc2ccccc12 | inactive | inactive | inactive | – | – | inactive | inactive | inactive | inactive | – | inactive | inactive | inactive | inactive | inactive | inactive | – | inactive | inactive | –
19 | OC(CCN1CCCCC1)(c1ccccc1)C1CCCCC1 (configuration not stated) | inactive | inactive | inactive | inactive | inactive | inactive | inactive | inactive | inactive | – | inactive | inactive | inactive | inactive | – | inactive | inactive | inactive | – | –
20 | CC(=O)N(O)CCCCCNC(=O)CCC(=O)N(O)CCCCCNC(=O)CCC(=O)N(O)CCCCCN | inactive | inactive | inactive | – | inactive | inactive | inactive | inactive | inactive | inactive | inactive | inactive | inactive | inactive | – | inactive | inactive | inactive | inactive | –
21 | Cc1ccccc1N=Nc1ccc(N=Nc2c(O)ccc3ccccc23)c(C)c1 | inactive | – | inactive | inactive | inactive | inactive | inactive | inactive | inactive | – | inactive | inactive | inactive | inactive | inactive | inactive | inactive | inactive | – | –
22 | Oc1ccc(Cc2ccccc2)cc1 | inactive | – | inactive | – | – | inactive | inactive | inactive | inactive | – | – | inactive | – | inactive | 36 µM (active) | 22.7 µM (active) | – | – | – | –
